Screening data (PubChem)
FLuc modulator = qHTS profiling assay for firefly luciferase inhibitor/activator using purifed enzyme and Km concentrations of substrates (counterscreen for miR-21 project). purified FLuc, Km substrates, luminescence inhibition. Potency, µM (doses to about 57.5 µM), for the others: at the highest dose activity change, negative = inhibition, actives largely listed as inhibitors. 6.9% of 360,000 active;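 also: plate controls were vehicle for no effect and reference inhibitor for full effect; nearly all actives have a fitted effect of over 55% in size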
Target sequence (P08659 whole entry, looked up): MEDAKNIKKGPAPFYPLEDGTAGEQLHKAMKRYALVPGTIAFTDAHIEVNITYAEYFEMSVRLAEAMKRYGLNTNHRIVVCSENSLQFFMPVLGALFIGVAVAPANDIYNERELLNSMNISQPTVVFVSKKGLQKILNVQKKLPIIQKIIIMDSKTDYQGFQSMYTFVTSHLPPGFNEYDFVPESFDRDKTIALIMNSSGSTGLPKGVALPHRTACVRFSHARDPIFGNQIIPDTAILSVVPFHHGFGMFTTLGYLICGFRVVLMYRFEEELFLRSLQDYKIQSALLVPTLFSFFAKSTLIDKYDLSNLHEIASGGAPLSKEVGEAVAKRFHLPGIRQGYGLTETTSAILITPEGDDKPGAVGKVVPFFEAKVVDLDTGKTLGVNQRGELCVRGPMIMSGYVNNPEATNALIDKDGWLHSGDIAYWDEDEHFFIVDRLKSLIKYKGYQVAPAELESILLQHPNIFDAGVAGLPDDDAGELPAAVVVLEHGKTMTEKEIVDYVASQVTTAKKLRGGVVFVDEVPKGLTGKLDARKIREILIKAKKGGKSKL
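Biochemical qHTS of compounds, final roughly 60 µM downward over six points, against 10 nM purified firefly luciferase using Km concentrations of substrates (10 uM D-luciferin, 10 uM ATP) in Tris acetate pH 7.5 buffer; luminescence output.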
NPC1 prom act = qHTS Assay for NPC1 Promoter Activators; Potency, µM (top dose mostly 9.22 µM), for inactives: top-dose activation, actives largely listed as activators; AID 485313, 2010; 2.4% of 320,000 active; Huh7 NPC1 promoter luciferase reporter, 24 h; also: % of control where 0% means no effect; nearly all actives have a fitted effect of over 60% in size
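NPC1 promoter–luciferase Huh7 cells; 24 h compound; luminescence.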
ELG1 genotox = qHTS screen for small molecules that induce genotoxicity in human embryonic kidney (HEK293T) cells expressing luciferase-tagged ELG1; HEK293T ELG1-luciferase reporter, luminescence, 16 h; Potency, µM (series often up to 46 µM), without a hit: at the top dose activity change, positive = activation, hits mostly activators; 1.3% of 330,000 active; also: % of control where 0% means no effect; nearly all actives have a fitted effect of over 60% in size
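16 hr compound incubation (37 °C, 5% CO2) of HEK293T cells carrying luciferase-tagged ELG1; luciferase then measured by ONE-Glo luminescence after 30 min at RT.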
Rab9 prom act = qHTS Assay for Rab9 Promoter Activators; 2.8% of 320,000 active; Huh7 Rab9 promoter-luciferase reporter, luminescence, 24 h; Potency, µM (highest dose often 9.22 µM), for the others: at the top dose activation, negative = inhibition, hits mostly activators; also: % of control where 0% means no effect; nearly all actives have a fitted effect of over 60% in size
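Rab9 promoter-driven luciferase in stably transfected Huh7 cells; 1500 cells/well rested 2 h, exposed to compound in DMSO for 24 h at 37 °C, 5% CO2. Luminescence read 10 min after adding luciferase reagent at ambient temperature.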
SMN2 splice enh = qHTS Assay for Enhancers of SMN2 Splice Variant Expression; 2.8% of 210,000 active; AID 1458, 2008; HEK293 SMN2-luciferase splicing reporter, luminescence, 30-36 h; Potency, µM (top dose mostly 46.1 µM), for the others: top-dose activity change, positive = activation, most hits filed as activators; also: % of control where 0% means no effect; nearly all actives have a fitted effect of over 55% in size
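qHTS luciferase splicing reporter: luminescence rises when SMN2 exon 7 is included in transfected HEK293 cells. Compound exposure lasted 30-36 h at 37C, with 4.5 mM final sodium butyrate as control, followed by a ONE-Glo read.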
An asterisk follows results filed as active; ? = inconclusive; nt = no result shown; [ ] = remark or other dose. In the library only some 7.4% were active in any assay of this set; here they are far more common. Calls follow the shape of the dose curve; as a rule, active = well fitted curve in the direction sought with a large enough effect; inconclusive = small, poorly fitted or top-dose-only effect, or another doubt; inactive = no such curve, though single readings can be large; an effect the other way counts as inactive or inconclusive. Potency is read from the fitted curve at half-maximal effect.

SMILES | FLuc modulator | NPC1 prom act | ELG1 genotox | Rab9 prom act | SMN2 splice enh
CC(C)c1ccc(Nc2ncccc2C(=O)O)cc1 | 2.7µM* | 0.63µM* | ? | 0.4µM* | 16µM*
Nc1nc(-c2ccc(Br)cc2)cs1 | 19µM* | ? | ? | ? | ?
COc1ccc2c(c1)CC/C(=C/c1cc(OC)c(OC)c(OC)c1)C2=O | -16% | 4% | -12% | 1% | -58%
COc1ccc(-c2nnc(NC(=O)Cc3ccccc3)o2)cc1 | -9% | -3% | -1%[9.26 µM] | 7% | nt
Cc1ccccc1OCC(=O)N/N=C/c1c(C)nn(-c2ccccc2)c1Cl | ? | -6% | 0% | -8% | 17%
O=C(CN1CCCCC1)NNc1nc(-c2ccccc2)c2cc(Br)ccc2n1 | -2% | 3% | -6% | 2% | nt
CCN(CC)c1ccc(/C=C(\C#N)C(N)=S)cc1 | 21µM* | -1% | 8% | 1% | nt
CN(C)C(=O)c1cc(C(=O)c2ccc(Cl)cc2Cl)c[nH]1 | 15µM* | ? | 15% | ? | nt
N=C(N)SCc1cccc(-c2nc3ccccc3c(=O)o2)c1 | nt | nt | nt | nt | -1%[9.22 µM]
CN(C)CC[C@@H](C(=O)C(C)(C)C)c1ccccn1 | nt | nt | nt | nt | -20%[9.22 µM]
O=C(Nc1cccc(-c2cnc3ccccc3n2)c1)c1cccc(NC(=O)c2ccco2)c1 | 11µM* | 2% | -6% | 3% | ?
CCOc1ccc(NC(=O)CSc2ccc(-c3ccccn3)nn2)cc1 | -8% | 1% | 15% | 0% | nt
COc1cc(/C=N/NC(=O)c2ccc(Cl)c(S(N)(=O)=O)c2)ccc1OCC(N)=O | 1% | -5% | -2% | -7% | nt
CCCCOC(=O)Nc1ccc(C(=O)OCCC)cc1 | 19µM* | 23% | ? | 6% | -11%
CC(C)CN(c1ccccc1)S(=O)(=O)c1nnc(NC(=O)C(C)C)s1 | 1% | -2% | 1% | -4% | nt
CCn1cc(SCC(=O)N2CCOCC2)c2ccccc21 | ? | ? | 18µM* | ? | ?
O=C(Cn1ccc([N+](=O)[O-])n1)N1CCCc2ccccc21 | 17µM* | 2% | ? | -2% | 10%
Cc1ccccc1C(=O)Nc1cccc(NC(=O)c2ccc(-c3ccc(Br)cc3)o2)c1 | 4.8µM* | -3% | 0% | -1% | 24%
CN(C)C(CNC(=O)c1cc2ccccc2oc1=O)c1ccccc1 (stereo not drawn) | 15µM* | 3.5µM* | ? | ? | nt
CCCn1c(=O)c(Br)cn(-c2ccccc2C)c1=O | -3% | -1% | 3% | 2% | nt
O=C(NCc1ccco1)c1ccc(Cn2c(SCc3ccc(F)cc3)nc3cccnc32)cc1 | 6µM* | nt | nt | nt | nt
Cc1ccc(S(=O)(=O)N2CCC(C(=O)OC(C)C(=O)N(C)c3ccccc3)CC2)cc1C (stereo not drawn) | 3% | -1% | -3% | -2% | nt
Cc1ccnc(NC(=O)Nc2ccc(F)cc2)c1 | 1.9µM* | 1.4µM* | ? | 0.56µM* | 13µM*
COc1ccc(OC)c(/C=C2\SC(N3CCCCC3)=NC2=O)c1 | 19µM* | 21% | 0% | -5% | nt
CCCC(=O)Nc1ccc(C=C(C(C)=O)C(C)=O)cc1 | -3% | 0% | 4% | -3% | nt
SMILES | FLuc modulator | NPC1 prom act | ELG1 genotox | Rab9 prom act | SMN2 splice enh
O=C(O)/C=C/c1cccc(NC(=O)c2ccccc2)c1 | ? | 1% | 0% | 14% | nt
NC(=O)/C(=C\c1cccnc1)NC(=O)c1ccccc1 | -2% | 0% | -1% | 2% | 3%
Cc1cccc2nc(COc3ccc(Cl)c4cccnc34)cn12 | 12µM* | 21% | ? | ? | ?
CN(C(=O)CSc1ncnc2scc(-c3ccccc3)c12)C1CCS(=O)(=O)C1 (stereo not drawn) | 0% | 1% | 3% | -2% | 8%
Clc1ccc(-c2cn3c(n2)-c2ccccc2C3)cc1Cl | 0.85µM* | 3.5µM* | ? | 2.5µM* | 1µM*
Cc1ccc(/C=C/C(=O)OCC(=O)NC(=O)NCc2ccco2)cc1 | 0% | 2% | 1% | -2% | nt
CCn1c(-c2cc(-c3ccc(OC(C)C)cc3)nc3ccccc23)n[nH]c1=S | 0.6µM* | ? | 2% | ? | 23%
FC(F)(F)c1ccc(NCc2ccccn2)nc1 | 17µM* | ? | ? | ? | nt
COC(=O)c1sc(-c2ccc(Cl)cc2)cc1NC(=O)c1ccccc1C(=O)O | 21µM* | -1% | 0% | -1% | nt
c1ccc2oc(-c3[nH]ncc3CN3CCSCC3)cc2c1 | -2% | 1% | -1% | 4% | nt
COC(=O)c1ccc(NC(=O)c2ccccc2N(C)S(C)(=O)=O)cc1 | 0% | 1% | 0% | -5% | 21%
COc1cccc(-c2nc(-c3ccc(NC(=O)Cc4ccccc4OC)cc3)no2)c1 | ? | 0% | -18% | -6% | 15%
CCOC(=O)c1cc(C(=O)Nc2sc3c(c2C#N)CCCC3)nn1C | 4.8µM* | 2% | 7% | ? | nt
Cn1c(CNc2ccc(O)cc2)nc2ccccc21 | 13µM* | ? | ? | ? | nt
O=C(Nc1ccccc1)c1ccc(-c2ccccc2)s1 | 1.7µM* | ? | 5.2µM* | ? | 2%
COc1cc(OC)cc(C(=O)NCC(=O)Nc2ccc(C)c(Cl)c2)c1 | -2% | 0% | 3% | -5% | nt
O=c1oc2ccccc2c(O)c1/C=C1\C=Nc2ccccc21 | 27µM* | 13% | -2% | -3% | -13%
O=C1NC(=O)/C(=C/c2ccc3c(c2)OC(F)(F)O3)S1 | nt | 8.2µM* | nt | ? | nt
CCCNC(=S)NNC(=O)c1cc(-c2cccnc2)nc2ccccc12 | 19µM* | -1% | -2% | -9% | nt
CC(C)(C)c1nc(NC(=O)Nc2ccccc2)sc1Br | 19µM* | 28% | -5% | ? | -3%
Clc1ccc(OCCSc2ncccn2)c(Br)c1 | 2.1µM* | 1.4µM* | 2.1µM* | 0.71µM* | 13µM*
COc1ccc(CNC(=O)C2CCN(S(=O)(=O)N3CCCC3)CC2)c(OC)c1 | -1% | 3% | 2% | 6% | nt
Cc1ccc(NC(=O)c2ccc(CSc3nnnn3C)cc2)cc1 | 4.8µM* | 2µM* | ? | 1.6µM* | 8.9µM*
CC(O)/C=C/c1ccc2ccccc2n1 (stereo not drawn) | 17µM* | 1% | 6% | 15% | 16µM*
Cn1c(=O)c2ncn(CC(=O)Nc3ccc(N4CCOCC4)cc3)c2n(C)c1=O | 0% | 0% | 1% | -2% | -5%
CC(C)C(=O)Nc1ccc(-c2nc3ccccc3c(=O)o2)cc1 | 0.3µM* | 9% | -1% | 3% | nt
Cc1ccccc1-c1nn(-c2ccc(F)cc2F)cc1CNCCCN(C)C | 0% | -6% | 9% | -3% | nt
COc1ccc(OCC(=O)NC(=S)N2CCCc3ccccc32)cc1 | 27µM* | 7% | 10µM* | -1% | 15%
